In article PMC7862700, “An all-to-all approach to the identification of sequence-specific readers for epigenetic DNA modifications on cytosine”:

Legend:
Assay in all cases: DAPPL (digital affinity profiling via proximity ligation, sequencing); 10 mM Tris-HCl pH 7.5, 50 mM NaCl, 1 mM DTT, 4% glycerol, room temperature, 30 min; GST-TFs on glutathione beads, 16-mer random dsDNA library, 0.1% formaldehyde crosslink after washing; high values mean tight binding
Settings in all cases: protein: recombinant; tags: N-terminal GST; dsDNA, one strand shown
ETV2 = molecular target: T1, ETV2 (Homo sapiens, UniProt O00321 1-342)
T1 sequence: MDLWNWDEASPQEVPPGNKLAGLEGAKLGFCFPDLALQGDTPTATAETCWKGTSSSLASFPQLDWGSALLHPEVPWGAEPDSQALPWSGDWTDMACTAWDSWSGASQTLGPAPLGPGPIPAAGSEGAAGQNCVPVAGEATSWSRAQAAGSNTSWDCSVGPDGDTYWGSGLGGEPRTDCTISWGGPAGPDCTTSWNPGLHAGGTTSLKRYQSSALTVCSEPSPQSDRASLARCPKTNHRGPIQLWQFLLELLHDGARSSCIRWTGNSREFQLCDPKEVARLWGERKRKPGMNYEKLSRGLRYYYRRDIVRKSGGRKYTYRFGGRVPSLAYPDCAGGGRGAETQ
Procedure, shortened: (§1)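 In yeast, human transcription factors were expressed with a GST fusion, then pulled down on glutathione beads and given DNA barcodes. Pooled with a tag-only sample, they were exposed to 200 nmole of a 16-mer random double-stranded DNA library (Tris/NaCl/DTT/glycerol buffer, room temperature, 30 min), washed, crosslinked with 0.1% formaldehyde, proximity-ligated using BsaI/T4 ligase for 1 h at 37 °C, PCR-amplified and read on an Illumina NextSeq500. Each hexamer's frequency of reads for a factor, divided by the matching frequency for the tag-only sample, gives the binding signal.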

ELF3 = molecular target: T2, ELF3 (Homo sapiens, UniProt P78545 1-371)
T2 sequence: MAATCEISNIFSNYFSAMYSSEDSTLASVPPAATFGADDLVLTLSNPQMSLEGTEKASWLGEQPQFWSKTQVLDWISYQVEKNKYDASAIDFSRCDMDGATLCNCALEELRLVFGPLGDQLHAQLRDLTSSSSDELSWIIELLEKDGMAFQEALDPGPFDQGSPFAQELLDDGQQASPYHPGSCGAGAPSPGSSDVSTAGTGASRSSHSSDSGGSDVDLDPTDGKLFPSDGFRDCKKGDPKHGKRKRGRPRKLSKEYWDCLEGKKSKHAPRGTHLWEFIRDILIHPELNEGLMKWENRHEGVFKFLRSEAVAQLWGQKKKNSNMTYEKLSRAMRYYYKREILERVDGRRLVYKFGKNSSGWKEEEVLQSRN
Procedure, shortened: as §1

ETV1 = ETV1 (Homo sapiens, UniProt P50549 1-477)
Procedure, shortened: as §1

ERF = molecular target: T3, ERF (Homo sapiens, UniProt P50548 1-548)
T3 sequence: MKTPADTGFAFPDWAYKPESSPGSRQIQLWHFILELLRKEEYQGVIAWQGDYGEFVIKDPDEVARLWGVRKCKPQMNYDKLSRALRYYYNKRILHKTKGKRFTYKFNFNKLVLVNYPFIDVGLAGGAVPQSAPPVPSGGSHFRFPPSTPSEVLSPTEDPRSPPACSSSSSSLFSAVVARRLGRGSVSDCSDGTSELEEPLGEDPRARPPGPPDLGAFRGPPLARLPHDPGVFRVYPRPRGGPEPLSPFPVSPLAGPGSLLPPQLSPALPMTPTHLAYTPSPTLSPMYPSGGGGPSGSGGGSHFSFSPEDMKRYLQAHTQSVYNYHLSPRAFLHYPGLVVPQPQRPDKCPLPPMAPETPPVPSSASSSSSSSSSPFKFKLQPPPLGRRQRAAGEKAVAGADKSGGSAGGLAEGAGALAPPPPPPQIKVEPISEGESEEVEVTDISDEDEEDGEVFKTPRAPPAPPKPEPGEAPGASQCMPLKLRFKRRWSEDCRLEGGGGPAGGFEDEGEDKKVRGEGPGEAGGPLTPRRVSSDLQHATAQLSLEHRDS
Procedure, shortened: as §1

ETV3L = molecular target: T4, ETV3L (Homo sapiens, UniProt Q6ZN32 1-361)
T4 sequence: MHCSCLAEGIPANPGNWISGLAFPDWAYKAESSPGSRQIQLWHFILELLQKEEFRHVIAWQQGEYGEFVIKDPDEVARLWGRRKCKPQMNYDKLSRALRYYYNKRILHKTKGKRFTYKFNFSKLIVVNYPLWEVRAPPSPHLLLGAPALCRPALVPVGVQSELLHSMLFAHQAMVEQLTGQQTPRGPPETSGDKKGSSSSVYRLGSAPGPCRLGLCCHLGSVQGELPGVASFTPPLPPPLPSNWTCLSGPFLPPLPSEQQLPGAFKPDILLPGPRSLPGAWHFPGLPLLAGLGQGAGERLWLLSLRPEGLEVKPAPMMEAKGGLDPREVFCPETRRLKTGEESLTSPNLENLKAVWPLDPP
Procedure, shortened: as §1

SPDEF = molecular target: T5, SPDEF (Homo sapiens, UniProt O95238 1-335)
T5 sequence: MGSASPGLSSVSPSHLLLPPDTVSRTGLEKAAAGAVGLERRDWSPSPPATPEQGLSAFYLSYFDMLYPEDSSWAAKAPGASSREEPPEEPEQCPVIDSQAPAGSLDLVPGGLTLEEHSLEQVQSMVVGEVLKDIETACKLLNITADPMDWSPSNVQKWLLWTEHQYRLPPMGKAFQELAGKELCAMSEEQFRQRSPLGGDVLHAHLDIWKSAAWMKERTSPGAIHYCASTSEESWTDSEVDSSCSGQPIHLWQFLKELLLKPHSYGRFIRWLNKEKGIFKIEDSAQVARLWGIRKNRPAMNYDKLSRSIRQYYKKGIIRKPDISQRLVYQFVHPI
Procedure, shortened: as §1

ETV7 = molecular target: T6, ETV7 (Homo sapiens, UniProt Q9Y603 1-341)
T6 sequence: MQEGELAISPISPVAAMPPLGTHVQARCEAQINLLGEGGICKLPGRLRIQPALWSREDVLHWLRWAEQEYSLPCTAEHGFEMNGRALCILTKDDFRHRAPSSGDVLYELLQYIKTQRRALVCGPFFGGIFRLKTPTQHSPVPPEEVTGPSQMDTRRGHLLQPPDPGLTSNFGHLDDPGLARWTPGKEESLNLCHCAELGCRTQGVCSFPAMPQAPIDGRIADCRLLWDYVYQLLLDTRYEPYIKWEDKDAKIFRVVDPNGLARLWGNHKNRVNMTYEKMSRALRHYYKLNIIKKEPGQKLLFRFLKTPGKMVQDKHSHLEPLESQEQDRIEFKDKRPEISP
Procedure, shortened: as §1

ELF5 = molecular target: T7, ELF5 (Homo sapiens, UniProt Q9UKW6-2 1-255)
T7 sequence: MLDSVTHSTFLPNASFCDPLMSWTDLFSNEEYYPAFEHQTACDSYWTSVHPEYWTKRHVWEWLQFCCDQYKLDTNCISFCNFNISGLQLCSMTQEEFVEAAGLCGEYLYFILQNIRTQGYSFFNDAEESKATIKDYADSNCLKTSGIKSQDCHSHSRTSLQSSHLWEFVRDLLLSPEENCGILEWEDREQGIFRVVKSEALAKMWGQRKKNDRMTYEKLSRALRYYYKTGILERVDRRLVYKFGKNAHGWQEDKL
Procedure, shortened: as §1

ETV6 = ETV6 (Homo sapiens, UniProt P41212 1-452)
Procedure, shortened: as §1

Sequence of ETV6 (P41212 whole entry): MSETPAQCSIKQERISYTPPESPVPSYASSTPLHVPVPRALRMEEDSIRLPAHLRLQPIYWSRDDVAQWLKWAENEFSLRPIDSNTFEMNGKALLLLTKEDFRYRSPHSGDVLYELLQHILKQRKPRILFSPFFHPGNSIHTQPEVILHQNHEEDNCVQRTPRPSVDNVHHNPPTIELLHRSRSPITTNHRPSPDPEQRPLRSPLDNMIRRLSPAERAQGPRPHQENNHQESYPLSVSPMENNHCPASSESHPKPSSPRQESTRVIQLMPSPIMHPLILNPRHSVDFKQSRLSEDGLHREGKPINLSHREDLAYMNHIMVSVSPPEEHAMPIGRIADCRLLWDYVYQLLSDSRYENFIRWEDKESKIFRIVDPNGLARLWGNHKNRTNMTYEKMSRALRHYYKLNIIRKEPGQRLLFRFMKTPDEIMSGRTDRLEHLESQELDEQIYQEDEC
Sequence of ETV1 (P50549 whole entry): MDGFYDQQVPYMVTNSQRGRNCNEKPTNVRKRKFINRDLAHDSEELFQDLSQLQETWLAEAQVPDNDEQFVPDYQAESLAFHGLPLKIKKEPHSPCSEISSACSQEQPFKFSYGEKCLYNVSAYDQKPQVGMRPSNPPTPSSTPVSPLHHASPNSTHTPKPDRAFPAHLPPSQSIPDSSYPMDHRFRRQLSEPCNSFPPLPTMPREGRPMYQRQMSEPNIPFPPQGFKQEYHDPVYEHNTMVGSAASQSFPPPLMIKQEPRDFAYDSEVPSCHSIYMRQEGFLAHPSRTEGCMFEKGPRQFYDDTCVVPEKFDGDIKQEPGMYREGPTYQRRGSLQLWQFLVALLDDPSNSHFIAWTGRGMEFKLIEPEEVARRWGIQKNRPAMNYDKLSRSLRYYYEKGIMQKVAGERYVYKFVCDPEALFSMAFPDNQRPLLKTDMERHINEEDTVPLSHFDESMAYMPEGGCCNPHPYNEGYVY

## CACACC
ETV2
  binding signal: 1.03 fold enrichment (6-mer frequency, TF over GST control)
ELF3
  binding signal: 1.02 fold enrichment (6-mer frequency, TF over GST control)
ETV1
  binding signal: 1.14 fold enrichment (6-mer frequency, TF over GST control)
ERF
  binding signal: 1.02 fold enrichment (6-mer frequency, TF over GST control)
ETV3L
  binding signal: 1.02 fold enrichment (6-mer frequency, TF over GST control)
SPDEF
  binding signal: 1.02 fold enrichment (6-mer frequency, TF over GST control)
ETV7
  binding signal: 1.01 fold enrichment (6-mer frequency, TF over GST control)
ELF5
  binding signal: 1.03 fold enrichment (6-mer frequency, TF over GST control)
ETV6
  binding signal: 1.01 fold enrichment (6-mer frequency, TF over GST control)
